Only some compounds are listed: those with a hit (about 12% of all), similar ones and a draw of the others.
WT yeast gro inh = growth inhibition of WT strain, primary screen, mitochondrial fusion inhibitor project, WT and mutant strains, chemical genetic; 2.1% of 190,000 active; mitochondrial fusion phenotypic screen; inhibition, % at 10 µM; in the data active means inhibition above about 58%; tested in S. cerevisiae
CHOP inhibitor = inhibitors of CHOP promoter induction, primary screen, cell-based, unfolded protein response, luciferase reporter. CHO-K1 CHOP-promoter luciferase, tunicamycin-induced, 15-18 h. inhibition, % at 10 µM. 3.8% of 220,000 active. AID 2732, 2010;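 active means compounds that reduced the stress-induced luciferase reporter signal by more than about 70% of percent inhibition, limit read from the data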;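 further: 0% = tunicamycin plus vehicle and 100% = wells without tunicamycin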
L major viab = Leishmania major promastigote growth inhibition, primary screen. AID 1063, 2008. 9% of 200,000 active. Leishmania major promastigotes, resazurin fluorescence viability. inhibition, % at 10 µM; in the data active means inhibition above about 50%;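 further: promastigotes grown with compound for 44 hours at 28 °C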
Arbovirus inh = antivirals against arbovirus infection, primary screen, cell-based, full library, 10K replicate subset | inhibition, % at 10 µM | AID 1251, 2008 | arbovirus infection cell-based antiviral screen | 0.37% of 200,000 active; in the data active means inhibition above about 30%
CHOP confirm = retest of CHOP induction inhibitors, confirmation, cell-based. 45% of 2,100 active. AID 504437, 2011. CHO-CHOP promoter luciferase reporter, tunicamycin-induced, luminescence. inhibition, % at 10 µM. shares compounds with CHOP inhibitor;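 active means mean of three repeat readings of reporter signal inhibition above a set limit, cut at about 70% in these data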;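 further: 0% = tunicamycin plus vehicle and 100% = wells lacking tunicamycin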
An asterisk follows results filed as active; x = no result given.

SMILES	WT yeast gro inh	CHOP inhibitor	L major viab	Arbovirus inh	CHOP confirm
Clc1nssc1=Nc1ccc(Br)cc1	71*	106*	-10	17	131*
O=C(COC(=O)CC1CC2CCC1C2)Nc1c(F)cccc1F (centres undefined)	-2	10	3	10	x
CCOc1cccc2cc(-c3nnc(NCc4ccco4)s3)c(=O)oc12	2	97*	9	-5	20
Cc1cc(C)n(-c2nc(Nc3ccccc3C)nc(-n3nc(C)cc3C)n2)n1	9	99*	40	1	36
CCOC(=O)/C(=C\c1ccc(Cl)cc1)c1nc2sc(C)c(C)c2c(=O)[nH]1	50	107*	100*	-44	-45
CC(=O)c1cccc(NC(=O)C(OC(=O)/C=C/c2ccc3c(c2)OCO3)c2ccccc2)c1 (centres undefined)	13	24	1	1	x
CCO[C@@H]1OC(C(=O)N2CCOCC2)=C[C@H](c2ccc(C(F)(F)F)cc2)[C@H]1CCCO	4	-6	-5	-1	x
CCOC(=O)c1ccc(Nc2ccc(-c3ccc(OC)c(OC)c3)nn2)cc1	-5	102*	46	-22	13
CCC(C)[C@H](NC(=O)OC(C)(C)C)C(=O)N/N=C/C1=Cc2ccccc2OC1 (some centres undefined)	9	106*	4	-26	40
Cc1c(CC=C(Cl)Cl)c(=O)[nH]c2c(C)cccc12	14	31	19	1	x
COc1ccc(S(=O)(=O)NCCSc2ccc(C)cc2)cc1OC	14	36	-4	8	x
Cc1nc2ccccc2c(=O)n1N	-1	51	-3	3	x
COc1ccc(CC(=O)Nc2cccc(-c3nnc(-c4cccc(C)c4)o3)c2)cc1OC	30	x	9	-7	113*
Fc1c(F)c(C(F)(F)F)c(F)c(F)c1N/N=C\c1cccs1	26	101*	-9	-16	89*
Cc1cccc(/C=C2/S/C(=N/N=C3\CC4CCC3(C)C4(C)C)NC2=O)c1 (centres undefined)	-6	105*	4	-13	106*
CCCCCCn1c(-c2ccco2)nc2oc3cc(OC)ccc3c(=O)c2c1=O	-11	96*	52*	-13	107*
CCCCSC(=S)N(C)C1CCS(=O)(=O)C1 (centres undefined)	-4	30	-4	16	x
Cc1ccc2nc(-c3ccc(SCC(=O)Nc4nnc(C)s4)nc3)[nH]c2c1	19	105*	1	-12	22
CN1CCN(C(=O)CC2(CC(=O)O)CCCC2)CC1	-2	1	-9	11	x
O=C1NC(=S)N/C1=C/c1cccnc1	x	39	x	x	x
Cc1ccc(Cn2ncc(Cl)c(Cl)c2=O)cc1	-7	107*	60*	-31	-26
CCn1cc(CN(C)C(=O)/C=C/c2ccc([N+](=O)[O-])cc2)c(C)n1	-11	96*	-1	-6	0
Cc1ccc(-c2c[n+](Cc3ccc(Cl)cc3)c3n2CCC3)cc1	x	3	x	x	x
O=C1C2C3C=CC(CO)(O3)C2C(=O)N1c1ccccc1-c1ccccc1 (centres undefined)	69*	x	-5	-1	-27
COc1cc(OC)cc(C(=O)Nc2cccc(C(C)=O)c2)c1	14	-7	0	-5	x
SMILES	WT yeast gro inh	CHOP inhibitor	L major viab	Arbovirus inh	CHOP confirm
CN1CCN(NC(=O)c2cccc(Br)c2)CC1	3	-51	1	2	x
CCC(C)[C@@H](NC(=O)OC(C)(C)C)c1nnc(S(=O)(=O)Cc2cccc(C)c2)o1 (some centres undefined)	-7	106*	8	-35	107*
CCCCn1c(SCc2nc(N)nc(N3CCCCC3)n2)nc2c1c(=O)n(C)c(=O)n2C	-15	98*	2	3	20
O=C(CNC(=O)c1ccccc1Br)N/N=C/c1ccccc1O	22	22	2	-29	x
Cc1ccc(C(C(=O)NCc2ccco2)N(C(=O)CNC(=O)c2cccs2)c2c(C)cccc2C)cc1 (centres undefined)	18	101*	10	-16	80*
Cc1ccc(-c2[nH]ncc2/C=N/n2c(COc3ccccc3)nc3ccccc3c2=O)cc1	17	99*	41	-30	108*
COC(C[C@H]1O[C@H]1[C@H](O)COCc1ccccc1)OC	x	9	x	x	x
COc1cc2c(cc1NC(=O)CN(C)Cc1ccc(OC)c(OC)c1)oc1ccccc12	30	28	28	-8	x
COCCn1c(=NC(=O)/C=C/c2ccccc2)sc2cc(NC(C)=O)ccc21	1	100*	28	-1	43

Bioassay records deposited in PubChem BioAssay by several laboratories.
